# In ChEMBL document CHEMBL1961873, “Compounds: GSK PKIS; Assays: Nanosyn kinase panel” (2012):
# How the values were obtained:
# [1] = target: Tyrosine-protein kinase receptor UFO (Homo sapiens) (UniProt P30530); conditions: at 1 µM
# [2] = target: Tyrosine-protein kinase Blk (Homo sapiens) (UniProt P51451); conditions: at 0.1 µM
# [3] = target: Tyrosine-protein kinase Blk (Homo sapiens) (UniProt P51451); conditions: at 1 µM
# [4] = target: T1, Cytoplasmic tyrosine-protein kinase BMX (Homo sapiens) (UniProt P51813); conditions: at 0.1 µM
# T1 sequence (whole entry): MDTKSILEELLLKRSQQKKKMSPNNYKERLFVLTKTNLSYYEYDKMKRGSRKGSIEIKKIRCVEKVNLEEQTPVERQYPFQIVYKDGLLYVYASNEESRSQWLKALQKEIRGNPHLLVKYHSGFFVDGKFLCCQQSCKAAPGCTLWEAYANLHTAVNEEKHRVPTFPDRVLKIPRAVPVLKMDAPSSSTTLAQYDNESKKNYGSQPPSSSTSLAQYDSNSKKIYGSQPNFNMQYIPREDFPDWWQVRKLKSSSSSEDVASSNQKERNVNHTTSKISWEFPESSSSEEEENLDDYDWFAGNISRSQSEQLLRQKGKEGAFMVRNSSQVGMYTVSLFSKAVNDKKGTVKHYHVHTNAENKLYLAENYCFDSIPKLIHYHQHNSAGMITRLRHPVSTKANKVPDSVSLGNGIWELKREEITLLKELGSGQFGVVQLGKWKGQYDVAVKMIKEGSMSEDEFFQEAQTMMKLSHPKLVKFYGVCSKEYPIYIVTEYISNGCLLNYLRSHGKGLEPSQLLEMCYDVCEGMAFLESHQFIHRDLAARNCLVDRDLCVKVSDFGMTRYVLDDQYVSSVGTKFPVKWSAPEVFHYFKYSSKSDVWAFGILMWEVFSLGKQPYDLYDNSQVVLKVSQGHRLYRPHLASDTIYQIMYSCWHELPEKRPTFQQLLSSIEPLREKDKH
# [5] = target: T1, Cytoplasmic tyrosine-protein kinase BMX (Homo sapiens); conditions: at 1 µM
# [6] = target: Protein-tyrosine kinase 6 (Homo sapiens) (UniProt Q13882); conditions: at 0.1 µM
# Chain of Protein-tyrosine kinase 6 (Homo sapiens) (Q13882 whole entry, looked up): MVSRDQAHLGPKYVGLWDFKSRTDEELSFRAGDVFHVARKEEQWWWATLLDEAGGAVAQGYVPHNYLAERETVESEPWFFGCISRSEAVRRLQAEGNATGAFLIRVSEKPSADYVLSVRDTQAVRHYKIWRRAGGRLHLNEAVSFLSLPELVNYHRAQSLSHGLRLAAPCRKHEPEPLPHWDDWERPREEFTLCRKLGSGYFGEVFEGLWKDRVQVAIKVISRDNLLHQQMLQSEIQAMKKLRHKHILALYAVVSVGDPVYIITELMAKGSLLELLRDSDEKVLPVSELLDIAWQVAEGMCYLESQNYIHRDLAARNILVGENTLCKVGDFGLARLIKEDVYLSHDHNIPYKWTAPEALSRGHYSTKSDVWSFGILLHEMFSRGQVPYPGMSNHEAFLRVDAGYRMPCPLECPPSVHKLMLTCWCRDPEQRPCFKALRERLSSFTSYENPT
# [7] = target: Protein-tyrosine kinase 6 (Homo sapiens) (UniProt Q13882); conditions: at 1 µM
# [8] = target: Tyrosine-protein kinase BTK (Homo sapiens) (UniProt Q06187); conditions: at 0.1 µM
# Chain of Tyrosine-protein kinase BTK (Homo sapiens) (Q06187 whole entry): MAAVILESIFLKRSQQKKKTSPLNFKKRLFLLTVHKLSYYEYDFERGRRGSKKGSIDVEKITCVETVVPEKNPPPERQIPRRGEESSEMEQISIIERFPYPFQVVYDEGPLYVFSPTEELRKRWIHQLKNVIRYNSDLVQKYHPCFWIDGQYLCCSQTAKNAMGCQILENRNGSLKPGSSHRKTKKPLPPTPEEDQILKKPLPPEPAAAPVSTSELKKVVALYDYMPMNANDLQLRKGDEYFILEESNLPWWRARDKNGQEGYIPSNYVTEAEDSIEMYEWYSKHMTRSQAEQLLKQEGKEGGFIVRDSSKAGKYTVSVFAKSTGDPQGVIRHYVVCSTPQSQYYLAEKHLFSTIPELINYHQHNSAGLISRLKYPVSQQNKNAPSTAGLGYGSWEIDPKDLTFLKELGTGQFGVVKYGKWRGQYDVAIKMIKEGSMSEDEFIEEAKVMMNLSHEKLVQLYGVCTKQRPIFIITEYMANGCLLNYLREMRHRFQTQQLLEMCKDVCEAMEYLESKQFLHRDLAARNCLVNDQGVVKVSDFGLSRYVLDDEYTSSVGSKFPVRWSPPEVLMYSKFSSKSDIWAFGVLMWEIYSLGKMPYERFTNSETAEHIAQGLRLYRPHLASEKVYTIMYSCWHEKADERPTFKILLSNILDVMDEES
# [9] = target: Tyrosine-protein kinase BTK (Homo sapiens) (UniProt Q06187); conditions: at 1 µM
# [10] = target: Tyrosine-protein kinase CSK (Homo sapiens) (UniProt P41240); conditions: at 0.1 µM;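 note: value given is the averaged percent inhibition of CSK kinase activity, from the GSK PKIS kinase inhibitor set screening panel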
# Chain of Tyrosine-protein kinase CSK (Homo sapiens) (P41240 2-450 limits assumed): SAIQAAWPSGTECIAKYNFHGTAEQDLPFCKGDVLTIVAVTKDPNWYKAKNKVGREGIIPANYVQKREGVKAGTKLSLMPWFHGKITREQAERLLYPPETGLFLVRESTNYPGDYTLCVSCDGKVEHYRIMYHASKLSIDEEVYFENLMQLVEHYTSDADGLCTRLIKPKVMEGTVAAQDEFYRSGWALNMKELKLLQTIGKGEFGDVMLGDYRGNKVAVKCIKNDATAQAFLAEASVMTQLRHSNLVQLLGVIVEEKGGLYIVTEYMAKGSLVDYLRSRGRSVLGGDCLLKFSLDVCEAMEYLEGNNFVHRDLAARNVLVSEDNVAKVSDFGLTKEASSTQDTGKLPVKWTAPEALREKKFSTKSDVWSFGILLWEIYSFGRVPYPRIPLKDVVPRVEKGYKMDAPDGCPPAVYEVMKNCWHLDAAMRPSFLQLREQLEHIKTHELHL
# Chain of Tyrosine-protein kinase Blk (Homo sapiens) (P51451 2-505 limits assumed): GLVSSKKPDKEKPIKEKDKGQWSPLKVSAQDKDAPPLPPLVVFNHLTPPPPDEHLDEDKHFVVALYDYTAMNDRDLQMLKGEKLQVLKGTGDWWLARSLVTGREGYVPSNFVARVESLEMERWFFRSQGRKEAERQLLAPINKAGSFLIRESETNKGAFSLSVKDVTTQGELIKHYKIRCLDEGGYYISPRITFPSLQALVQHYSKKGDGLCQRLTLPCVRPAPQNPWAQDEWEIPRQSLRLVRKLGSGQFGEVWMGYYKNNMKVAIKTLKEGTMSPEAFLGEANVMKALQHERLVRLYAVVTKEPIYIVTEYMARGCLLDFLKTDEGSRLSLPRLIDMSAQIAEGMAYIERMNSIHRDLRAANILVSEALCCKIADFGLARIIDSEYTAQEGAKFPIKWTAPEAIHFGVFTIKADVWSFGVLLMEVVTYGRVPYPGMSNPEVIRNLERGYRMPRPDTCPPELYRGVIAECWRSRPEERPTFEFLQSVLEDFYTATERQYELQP
# Chain of Tyrosine-protein kinase receptor UFO (Homo sapiens) (P30530 whole entry): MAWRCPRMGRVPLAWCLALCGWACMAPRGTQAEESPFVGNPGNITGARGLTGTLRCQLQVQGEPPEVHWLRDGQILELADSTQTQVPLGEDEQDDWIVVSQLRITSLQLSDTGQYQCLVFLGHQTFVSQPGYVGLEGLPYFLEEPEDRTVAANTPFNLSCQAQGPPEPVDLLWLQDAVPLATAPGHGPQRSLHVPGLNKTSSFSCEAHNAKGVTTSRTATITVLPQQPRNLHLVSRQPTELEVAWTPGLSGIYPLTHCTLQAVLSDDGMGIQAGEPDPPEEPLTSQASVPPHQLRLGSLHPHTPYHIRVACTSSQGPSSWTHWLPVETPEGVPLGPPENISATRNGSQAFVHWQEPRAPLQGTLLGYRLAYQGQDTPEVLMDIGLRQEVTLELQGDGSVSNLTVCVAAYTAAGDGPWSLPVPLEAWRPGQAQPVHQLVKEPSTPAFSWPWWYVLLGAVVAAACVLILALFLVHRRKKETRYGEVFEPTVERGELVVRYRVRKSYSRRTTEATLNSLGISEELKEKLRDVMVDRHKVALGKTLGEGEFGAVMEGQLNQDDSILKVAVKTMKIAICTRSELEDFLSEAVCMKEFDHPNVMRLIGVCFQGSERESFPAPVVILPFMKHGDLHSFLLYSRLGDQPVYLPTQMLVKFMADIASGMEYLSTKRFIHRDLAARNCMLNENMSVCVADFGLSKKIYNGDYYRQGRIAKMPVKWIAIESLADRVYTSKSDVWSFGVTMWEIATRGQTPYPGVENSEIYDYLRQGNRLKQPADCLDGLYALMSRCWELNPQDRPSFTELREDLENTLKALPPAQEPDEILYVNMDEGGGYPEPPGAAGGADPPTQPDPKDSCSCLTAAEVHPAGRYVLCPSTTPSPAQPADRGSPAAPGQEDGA
structure (smiles),measurement,setting,value
Fc1cccc(COc2ccc(Nc3ncnc4sc(-c5ccco5)cc34)cc2Cl)c1,inhibition,[1],-6.25%
same,inhibition,[2],4%
same,inhibition,[3],3.74%
same,inhibition,[4],2.98%
same,inhibition,[5],2.36%
same,inhibition,[6],3.39%
same,inhibition,[7],3.91%
same,inhibition,[8],-1.13%
same,inhibition,[9],1.35%
same,inhibition,[10],-0.1%
Cc1ccc2c(-c3ccnc(Nc4ccccc4)n3)c(-c3ccc(F)cc3)nn2n1,inhibition,[1],-3.51%
same,inhibition,[2],6.22%
same,inhibition,[3],49%
same,inhibition,[4],3.36%
same,inhibition,[5],42.7%
same,inhibition,[6],15.2%
same,inhibition,[7],63.4%
same,inhibition,[8],2.84%
same,inhibition,[9],6.06%
same,inhibition,[10],3.99%
CS(=O)(=O)CCNCc1coc(-c2ccc3ncnc(Nc4ccc(OCc5ccccc5)cc4)c3c2)c1,inhibition,[1],0.06%
same,inhibition,[2],2.9%
same,inhibition,[3],11.5%
same,inhibition,[4],4.64%
same,inhibition,[5],6.49%
same,inhibition,[6],-1.1%
same,inhibition,[7],10.9%
same,inhibition,[8],-0.04%
same,inhibition,[9],2.66%
same,inhibition,[10],0.42%
CNC(=O)c1cncc(/C=C/c2ccccc2Cl)c1,inhibition,[1],-0.52%
same,inhibition,[2],3.84%
same,inhibition,[3],4.55%
same,inhibition,[4],1.47%
same,inhibition,[5],8.42%
same,inhibition,[6],0.17%
same,inhibition,[7],10%
same,inhibition,[8],1.39%
same,inhibition,[9],2.01%
same,inhibition,[10],0.04%
CC1=C(C(=O)Nc2cc(Cl)c3[nH]ncc3c2)C(c2ccc(C(F)(F)F)cc2)CC(=O)N1 (stereo not given),inhibition,[1],-2.18%
same,inhibition,[2],4.37%
same,inhibition,[3],33.2%
same,inhibition,[4],0.59%
same,inhibition,[5],4.11%
same,inhibition,[6],5.88%
same,inhibition,[7],10.3%
same,inhibition,[8],-0.51%
same,inhibition,[9],0.33%
same,inhibition,[10],4.43%
CN1CCC(n2cnc(-c3ccc(F)cc3)c2-c2ccnc(N)n2)CC1,inhibition,[1],0.24%
same,inhibition,[2],1.67%
same,inhibition,[3],6.71%
same,inhibition,[4],3.52%
same,inhibition,[5],4.58%
same,inhibition,[6],3.49%
same,inhibition,[7],8.09%
same,inhibition,[8],0.47%
same,inhibition,[9],0.93%
same,inhibition,[10],7.73%
COc1cc(N2CCN(C(C)C)CC2)ccc1Nc1nc(Nc2ccc(F)cc2C(N)=O)c2cc[nH]c2n1,inhibition,[1],42.4%
same,inhibition,[2],1.9%
same,inhibition,[3],3.73%
same,inhibition,[4],1.88%
same,inhibition,[5],5.02%
same,inhibition,[6],4.84%
same,inhibition,[7],31.2%
same,inhibition,[8],-0.63%
same,inhibition,[9],-0.07%
same,inhibition,[10],1.42%
CCCN(CCS(C)(=O)=O)Cc1ccc(-c2ccc3ncnc(Nc4ccc(OCc5cccc(F)c5)c(Cl)c4)c3c2)o1,inhibition,[1],-0.23%
same,inhibition,[2],1.35%
same,inhibition,[3],4%
same,inhibition,[4],0.94%
same,inhibition,[5],3.89%
same,inhibition,[6],4.08%
same,inhibition,[7],7.54%
same,inhibition,[8],-0.01%
same,inhibition,[9],0.03%
same,inhibition,[10],1.98%
FC(F)(F)c1cccc(-c2nn3ncccc3c2-c2ccnc(Nc3ccc4c(c3)OCCO4)n2)c1,inhibition,[1],-1.04%
same,inhibition,[2],4.81%
same,inhibition,[3],45.5%
same,inhibition,[4],7.84%
same,inhibition,[5],29.9%
same,inhibition,[6],4.61%
same,inhibition,[7],28.5%
same,inhibition,[8],-0.12%
same,inhibition,[9],2.88%
same,inhibition,[10],5.73%
CCn1cc(-c2ccnc3[nH]ccc23)c(-c2cccc(NC(=O)Nc3ccc(OCc4ccccc4)cc3)c2)n1,inhibition,[1],0.9%
same,inhibition,[2],2.54%
same,inhibition,[3],18.7%
same,inhibition,[4],1.09%
same,inhibition,[5],-0.27%
same,inhibition,[6],3.04%
same,inhibition,[7],16.2%
same,inhibition,[8],0.34%
same,inhibition,[9],3.3%
same,inhibition,[10],-0.47%
Cc1ccc(O)cc1Nc1ccnc2cc(-c3ccccn3)ccc12,inhibition,[1],-6.05%
same,inhibition,[2],12.5%
same,inhibition,[3],61.8%
same,inhibition,[4],19.8%
same,inhibition,[5],69.2%
same,inhibition,[6],52.5%
same,inhibition,[7],96.9%
same,inhibition,[8],4.79%
same,inhibition,[9],34.5%
same,inhibition,[10],14.5%
NS(=O)(=O)c1ccc(N/N=C2\C(=O)Nc3ccc4ncccc4c32)cc1,inhibition,[1],36.8%
same,inhibition,[2],8.45%
same,inhibition,[3],60%
same,inhibition,[4],6.88%
same,inhibition,[5],25.3%
same,inhibition,[6],5.86%
same,inhibition,[7],31.9%
same,inhibition,[8],1.8%
same,inhibition,[9],13%
same,inhibition,[10],1.66%
COc1ccc(-c2cc3c(N)ncnc3o2)cc1,inhibition,[1],2.96%
same,inhibition,[2],0.55%
same,inhibition,[3],4.67%
same,inhibition,[4],-2.47%
same,inhibition,[5],2.73%
same,inhibition,[6],0.01%
same,inhibition,[7],2.82%
same,inhibition,[8],-0.13%
same,inhibition,[9],-0.38%
same,inhibition,[10],-1.51%
Nc1nc(-c2cccc(Cl)c2)c(-c2ccc3ncccc3n2)s1,inhibition,[1],-8.66%
same,inhibition,[2],3.51%
same,inhibition,[3],7.22%
same,inhibition,[4],2.53%
same,inhibition,[5],5.31%
same,inhibition,[6],5.86%
same,inhibition,[7],10.6%
same,inhibition,[8],0.83%
same,inhibition,[9],-0.84%
same,inhibition,[10],5.57%
CCN(CC)S(=O)(=O)c1ccc(OC)c(Nc2ncc(-c3ccccc3)o2)c1,inhibition,[1],-0.53%
same,inhibition,[2],3.51%
same,inhibition,[3],31.4%
same,inhibition,[4],-2.19%
same,inhibition,[5],7.38%
same,inhibition,[6],-0.82%
same,inhibition,[7],3.3%
same,inhibition,[8],2.59%
same,inhibition,[9],3.38%
same,inhibition,[10],1.59%
CNC(=O)c1cc(-c2ccc(F)cc2)cc(-c2ccc(S(=O)(=O)N3CCCC3)cc2)c1N,inhibition,[1],-4.04%
same,inhibition,[2],2.16%
same,inhibition,[3],2.11%
same,inhibition,[4],2.06%
same,inhibition,[5],2.39%
same,inhibition,[6],1.87%
same,inhibition,[7],1.57%
same,inhibition,[8],-1.58%
same,inhibition,[9],-0.59%
same,inhibition,[10],-0.99%
NC(=O)c1sc(-n2cnc3ccc(C(F)(F)F)cc32)cc1OCc1ccccc1Br,inhibition,[1],-3.8%
same,inhibition,[2],2.51%
same,inhibition,[3],3.45%
same,inhibition,[4],1.05%
same,inhibition,[5],2.91%
same,inhibition,[6],3.76%
same,inhibition,[7],5.16%
same,inhibition,[8],-0.59%
same,inhibition,[9],-2.44%
same,inhibition,[10],4.79%
